Our source for the growth values is PubChem BioAssay (NCI).

Test systems include DU-145 prostate; MALME-3M melanoma; MDA-MB-231 breast; RXF 393 renal; SF-268 CNS; SF-295 CNS; SF-539 CNS; UACC-257 melanoma; M14 melanoma.
Holding throughout (test): NCI-60 one-dose screen, 48 h (100 = growth as untreated, 0 = no growth, -100 = all killed)
What all share (settings): 10 µM unless noted

About 83,000 compounds went through this panel and 20% of them were active in at least one assay; those are over-represented in the sample as a whole.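 48-hour exposure, single concentration, 96-well plates; percent growth endpoint where 0 means no net growth. Active: below 10.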 Unmarked numbers belong to inactive results. Calls of active or inactive are those of the source.

`Cc1cccc(C)c1N=c1oc2ccc(Cl)cc2nc1-c1ccccc1O`: the growth in the experiment with DU-145 prostate was 120%; with MALME-3M melanoma it was 105%; with MDA-MB-231 breast, 83.6%; in the experiment with RXF 393 renal it was 90.9%; with SF-268 CNS it was 92.1%; in the experiment with SF-295 CNS it was 106%. Further, the values for the growth in the experiment on SF-539 CNS, in the experiment on UACC-257 melanoma and in the experiment on M14 melanoma were 99.5%, 90.8% and 80.5%, respectively.

With `COc1cc(/C=C2\COc3ccc(-c4ccccc4)cc3C2=O)cc(OC)c1`, the growth in the experiment on DU-145 prostate is 85.8%; in the experiment with MALME-3M melanoma, 101%; in the experiment on MDA-MB-231 breast, 95.5%; in the experiment on RXF 393 renal, 66.1%; in the experiment on SF-268 CNS it was 82.3%; in the experiment on SF-295 CNS it was 68.9%. The results for the growth with SF-539 CNS, with UACC-257 melanoma and in the experiment with M14 melanoma were 100%, 70.9% and 91.9%, respectively.

Turning to `O=C1c2cccc3c(-c4ccc5c(c4)ncn5C4CCCCC4)ccc(c23)C(=O)N1CCO`, the growth in the experiment with DU-145 prostate is 100%; with MALME-3M melanoma it was 105%; in the experiment on MDA-MB-231 breast, 71.1%; with RXF 393 renal, 106%; in the experiment on SF-268 CNS, 93.9%; in the experiment on SF-295 CNS, 81.9%. The growth in the experiment with SF-539 CNS is 99%; in the experiment on UACC-257 melanoma, 94.5%; with M14 melanoma, 106%.

Regarding `Cc1nnc2c(Cc3ccccc3)nc3ccccc3n12`, the growth is 97.7% in the experiment with DU-145 prostate; 109% in the experiment on MALME-3M melanoma; 96.1% with MDA-MB-231 breast; 95.4% in the experiment on RXF 393 renal; 89.9% in the experiment with SF-268 CNS; 99.7% with SF-295 CNS. In addition, the growth is 95.8% in the experiment with SF-539 CNS, 104% with UACC-257 melanoma and 99% in the experiment on M14 melanoma.

For the compound `CC(=O)OC[C@]12CC[C@@H](C(=O)CBr)[C@@H]1[C@H]1CC[C@@H]3[C@@]4(C)CC[C@H](OC(C)=O)C(C)(C)[C@@H]4CC[C@@]3(C)[C@]1(C)CC2`, the growth with DU-145 prostate is 100%; with MALME-3M melanoma, 89.2%; in the experiment with MDA-MB-231 breast it was 110%; in the experiment on RXF 393 renal it was 99.7%; in the experiment on SF-268 CNS, 89.9%; in the experiment with SF-295 CNS, 106%. The growth was 91.7% in the experiment on SF-539 CNS, 108% in the experiment on UACC-257 melanoma and 87.2% in the experiment with M14 melanoma.

For `Clc1ccc(-c2ccc(CNCC3CCNCC3)o2)c(-c2ccccc2)c1`, the growth in the experiment with DU-145 prostate was -94.2% (active); with MALME-3M melanoma it was -85.4% (active); in the experiment on MDA-MB-231 breast it was -86.5% (active); in the experiment with RXF 393 renal, -88.2% (active); in the experiment on SF-268 CNS it was -82% (active); in the experiment with SF-295 CNS, -86.1% (active). Moreover, the growth in the experiment on SF-539 CNS is -90.3% (active); in the experiment on UACC-257 melanoma, -75.3% (active); in the experiment with M14 melanoma, -83.3% (active).

As to `CNCCOc1nc2c3cnccc3cc(-c3cc(OC)c(OC)c(OC)c3)c2c2ccncc12`, the growth is -13.7% (active) in the experiment with DU-145 prostate; -80.2% (active) in the experiment on MALME-3M melanoma; -9.1% (active) in the experiment on MDA-MB-231 breast; -85.7% (active) with RXF 393 renal; -9.41% (active) in the experiment on SF-268 CNS; -20.7% (active) with SF-295 CNS. Also, the growth is -59.5% (active) in the experiment with SF-539 CNS, -43.1% (active) with UACC-257 melanoma and -67.8% (active) in the experiment with M14 melanoma.

For the compound `O=C1c2cccc3c(-c4ccc5c(c4)ncn5C4CCCCC4)ccc(c23)C(=O)N1c1nc2ccccc2s1`, the growth in the experiment on DU-145 prostate was 105%; in the experiment on MALME-3M melanoma it was 93%; in the experiment on MDA-MB-231 breast, 74%; in the experiment on RXF 393 renal it was 105%; in the experiment on SF-268 CNS, 94.1%; with SF-295 CNS, 90.4%. Also, the growth is 95.7% in the experiment with SF-539 CNS, 101% in the experiment on UACC-257 melanoma and 93.8% with M14 melanoma.

Consider `CCCCC/C=C/C(C)=C/C1CC(C)C/C=C/CCC(O)C(OC(N)=O)CCC(C)CC(O)C(C)C(=O)O1` (stereo not given), for which the growth in the experiment with DU-145 prostate is 79.5%; in the experiment with MALME-3M melanoma, 101%; in the experiment with RXF 393 renal it was 110%; in the experiment on SF-268 CNS, 104%; in the experiment on SF-295 CNS, 59.2%; with SF-539 CNS, 106%. For the same compound, the growth in the experiment with UACC-257 melanoma was 88.1%; in the experiment on M14 melanoma, 72.9%.

Take `COc1ccc2c(c1)oc1c(C)c3c(c(C)c12)C(=O)N(N)C3=O`: the growth with DU-145 prostate is 27.9%; in the experiment with MALME-3M melanoma, -5.47% (active); in the experiment on MDA-MB-231 breast, -4.83% (active); with RXF 393 renal, 28.5%; with SF-268 CNS it was 39.8%; in the experiment with SF-295 CNS, 12%. In addition, the figures for the growth in the experiment with SF-539 CNS, in the experiment with UACC-257 melanoma and in the experiment with M14 melanoma were -6.28% (active), 40.5% and 13.9%, respectively.

Regarding `COC(=O)c1ccc2c(c1)[n+](=O)c(C(C)=O)c(C(F)(F)F)n2[O-]`, the growth in the experiment on DU-145 prostate is 1.28% (active); in the experiment on MALME-3M melanoma, -26.4% (active); in the experiment with MDA-MB-231 breast, -4.69% (active); in the experiment with RXF 393 renal, -20.1% (active); in the experiment on SF-268 CNS it was -24.8% (active); in the experiment with SF-295 CNS, -45.7% (active). The growth is -45.8% (active) with SF-539 CNS, -30.3% (active) in the experiment on UACC-257 melanoma and -23.5% (active) in the experiment with M14 melanoma.

Take `CCOC(=O)CC1CSC(N/N=C/c2ccc(-n3cccn3)cc2)=N1` (stereo not given): the growth is 108% in the experiment with DU-145 prostate; 113% in the experiment with MALME-3M melanoma; 101% with MDA-MB-231 breast; 105% with RXF 393 renal; 103% in the experiment on SF-268 CNS; 107% with SF-295 CNS. The growth is 107% with SF-539 CNS, 96.2% in the experiment with UACC-257 melanoma and 107% in the experiment with M14 melanoma.

As for `COc1ccc(/C=C/c2nc(Nc3ccc(Cl)cc3)c3ccccc3n2)cc1`, the growth is 50.2% in the experiment with DU-145 prostate; 94.6% in the experiment on MALME-3M melanoma; 38.2% in the experiment on MDA-MB-231 breast; 56.6% in the experiment with RXF 393 renal; 54.3% with SF-268 CNS; 72.6% in the experiment on SF-295 CNS. Further, the growth is 90.9% in the experiment with SF-539 CNS, 92.2% in the experiment with UACC-257 melanoma and 34.3% in the experiment with M14 melanoma.

With `CN1C(N2CCN(S(=O)(=O)c3ccccc3)CC2)=NS(=O)(=O)c2ccccc21`, the growth in the experiment with DU-145 prostate is 139%; in the experiment on MALME-3M melanoma it was 103%; in the experiment on MDA-MB-231 breast it was 104%; in the experiment on RXF 393 renal, -6.07% (active); with SF-268 CNS, 101%; in the experiment on SF-295 CNS, 39.9%. Besides, the growth in the experiment on SF-539 CNS is 111%; in the experiment on UACC-257 melanoma, 61.5%; with M14 melanoma, 99.8%.

In the case of `NC(=S)N1N=C(c2ccccc2)CC1c1cn(-c2ccccc2)nc1-c1ccc(OCc2ccccc2)cc1` (stereo not given), the growth was 104% in the experiment on DU-145 prostate; 101% with MALME-3M melanoma; 99.2% in the experiment with MDA-MB-231 breast; 110% in the experiment with RXF 393 renal; 101% with SF-268 CNS; 105% in the experiment on SF-295 CNS. Besides, the results for the growth in the experiment with SF-539 CNS, in the experiment with UACC-257 melanoma and in the experiment on M14 melanoma were 102%, 92.9% and 101%, respectively.

Turning to `Cc1ccc(NS(=O)(=O)c2ccc(-c3cnc(C4CC4)o3)cc2)cc1C(F)(F)F`, the growth in the experiment on DU-145 prostate was 87.1%; with MALME-3M melanoma, 65.8%; in the experiment with MDA-MB-231 breast it was 78.8%; in the experiment on RXF 393 renal, 69.4%; in the experiment on SF-268 CNS it was 77.5%; in the experiment on SF-295 CNS it was 43.6%. The results for the growth in the experiment on SF-539 CNS, in the experiment with UACC-257 melanoma and in the experiment on M14 melanoma were 65.5%, 73.7% and 48.6%, respectively.

Turning to `Oc1ccc(OCCOc2ccc(O)cc2)cc1`, the growth in the experiment on DU-145 prostate is 61.4%; in the experiment on MALME-3M melanoma, 62%; in the experiment with MDA-MB-231 breast it was 50.3%; in the experiment on RXF 393 renal, 71.7%; with SF-268 CNS, 61%; in the experiment with SF-295 CNS it was 32.7%. Also, the growth in the experiment with SF-539 CNS is 28%; in the experiment with UACC-257 melanoma, 83.8%; in the experiment on M14 melanoma, 15.8%.

Turning to `COc1cc(/C=C\c2cc(OC)c(OC)c(OC)c2)cc(NC(=O)/C=C/c2cc(OC)c(OC)c(OC)c2)c1OC`, the growth with DU-145 prostate is 78%; in the experiment with MALME-3M melanoma, 48.7%; with MDA-MB-231 breast, 51.3%; in the experiment with RXF 393 renal it was 28.7%; with SF-268 CNS, 72.6%; with SF-295 CNS, 32.6%. The growth in the experiment with SF-539 CNS was 56.4%; in the experiment on UACC-257 melanoma it was 68.4%; in the experiment on M14 melanoma, 37.9%.

For the compound `C=C(C)[C@@H]1CC[C@]2(C(=O)N[C@H](CO)Cc3ccccc3)CC[C@]3(C)[C@H](CC[C@@H]4[C@@]5(C)CCCNC(C)(C)[C@@H]5CC[C@]43C)[C@@H]12`, the growth in the experiment on DU-145 prostate is -87.4% (active); with MALME-3M melanoma, -82.9% (active); in the experiment on MDA-MB-231 breast, -87.1% (active); in the experiment with RXF 393 renal it was -91.5% (active); in the experiment with SF-268 CNS, -81.2% (active); with SF-295 CNS it was -91.8% (active). The results for the growth with SF-539 CNS, in the experiment on UACC-257 melanoma and with M14 melanoma were -87.7% (active), -88.8% (active) and -90.2% (active), respectively.
